Measured values taken from PubChem BioAssay (Tox21).
Values without a mark were called inactive. Calls of active or inactive are those of the source. Calls follow the shape of the dose curve; as a rule, active = well fitted curve in the direction sought with a large enough effect in the repeat runs; inconclusive = weak or mixed curves; inactive = flat fitted curve, though single readings scatter.

Experiment: qHTS assay to test for compound auto fluorescence at 590 nm (red) in HepG2 cells (AID 720674)
Conditions: HepG2 autofluorescence, red 540/590 nm, 1 h; series mostly up to 91.3 µM; fluorescence, relative to Rose Bengal: at the top concentration
Description: U.S. Tox21 Program National Center for Advancing Translational Sciences [NCATS] NIH Chemical Genomics Center [NCGC] U.S. Environmental Protection Agency [EPA] National Institutes of Environmental Health Sciences [NIEHS] National Toxicology Program [NTP] U.S. Food and Drug Administration [FDA] Tox21 Assay Overview: Compound auto fluorescence often interferes with screening of the compound library against various biological targets and signaling pathways. Some of these compounds may have fluorophoric properties. Such properties may interfere with the assay outputs resulting in false positives and/or negatives. To decrease such complications and ensure the compound activities are relevant in terms of biological response, the Tox21 10K compound library was screened for auto fluorescence. From the fluorophores used as reporter signals in our screening assays, the auto fluorescence equivalencies of compounds against three fluorophores have been evaluated: Triamterene, Fluorescein and Rose Bengal sodium for blue, green and red fluorescence, respectively. The fluorescence intensities were measured using Excitation/Emission wavelengths at 405/460nm, 485/535nm and 540/590nm for blue, green and red labels, respectively. This assay includes the red fluorescence data.
Tox21 Assay Protocol Summary: 2,000 HepG2 cells in 5 uL of culture medium (MEM containing 10% FBS) per well were dispensed into black wall/clear bottom 1536-well plates using a Multidrop Combi Dispenser (ThermoFisher Scientific, Waltham, MA). The assay plates were incubated overnight at 37 C to allow cell attachment to the well bottom, followed by the transfer of 23 nL compound or DMSO vehicle by a pintool work station (Kalypsys , San Diego, CA). After the assay plates were incubated for 1 hr at 37 C and 5% CO2, fluorescence intensities in the assay plates were measured by an Envision (PerkinElmer, Shelton, CT) plate reader using three labels for measuring blue, green and red fluorescence at […] 460, 535 and 590 nm respectively.
% is scaled to controls: 0 for no effect and ±100 for the full control effect.

Row | SMILES | fluorescence, relative to Rose Bengal | outcome
1 | CC(=O)c1cccnc1 | -1.22% | 
2 | O=C(O)CNc1ccccc1 | -0.0332% | 
3 | CCCCC(CC)COCCC#N (stereo not given) | 0.0784% | 
4 | O=C(O)c1ccc2c(c1)nc(C(=O)NC1CCN(C3CC3)CC1)n2Cc1cc(-c2ccc(Cl)s2)on1 | 0.429% [at 18.6 µM] | 
5 | COc1cc(CNC(=O)CCCC/C=C/C(C)C)ccc1O |  | inactive
6 | C=Cc1ccc(C=C)cc1 | 0.113% [at 95.7 µM] | 
7 | CC(CCl)OC(C)CCl (stereo not given) | 0.184% | 
8 | C[C@@H](O)[C@H]1C(=O)N2C(C(=O)O)=C(S[C@@H]3CN[C@H](CNS(N)(=O)=O)C3)[C@H](C)[C@H]12 | 0.117% [at 46 µM] | 
9 | CCn1nc(Cc2ccccc2)cc1C1CCN(C[C@H]2C[C@H](N(C)[C@@H](C(=O)O)C(C)C)C[C@@H]2c2cccc(F)c2)CC1 | 0.0921% | 
10 | Cc1c(Cl)cccc1[N+](=O)[O-] | -0.304% | 
11 | O=C(Cl)c1cc(Cl)cc(Cl)c1 | -0.0755% [at 95.7 µM] | 
12 | CC1=CC(=C(c2ccc(N)cc2)c2ccc(N)cc2)C=CC1=N |  | inactive
13 | CC(C)CC(C)(C)C | -0.0086% [at 95.7 µM] | 
14 | CC1(C)[C@@H]2CC[C@]3(C2)[C@@H]1C(=O)CCC3(C)C | -0.208% | 
15 | C/C(=C\C(C)CC(C)CC(C)C)C1CC(=O)OC1=O (stereo not given) | 0.118% | 
16 | COc1ccc(C(=O)Nc2ccccc2)cc1[N+](=O)[O-] | 0.151% | 
17 | C=C(C)C(=O)OCCCCCCCCCCOC(=O)C(=C)C | -0.228% | 
18 | CCCCCCCCCCCC(=O)OCC | -0.0383% | 
19 | O=C(Cl)c1ccc(F)c(Cl)c1 | 0.0292% | 
20 | CCOc1ccc2c(c1)C(C)CC(C)(C)N2 (stereo not given) | -0.293% | 

Row | SMILES | fluorescence, relative to Rose Bengal | outcome
21 | CCCCOc1ccc(N)cc1 | 0.0481% | 
22 | O=C(O)c1ccc2cc(O)ccc2c1 | 0.0349% | 
23 | O=C(OCCCCCOC(=O)c1ccccc1)c1ccccc1 | 0.103% | 
24 | O=[N+]([O-])c1cccc(I)c1 | -0.0486% | 
25 | O=C1OC(=O)C2CC=CCC12 (stereo not given) | 0.108% | 
26 | CC(C)NC(=O)c1ccccc1N | -0.652% | 
27 | C=CCCC | 0.345% [at 95.7 µM] | 
28 | CC(C)CCCCCCCOC(=O)c1ccc(C(=O)OCCCCCCCC(C)C)c(C(=O)OCCCCCCCC(C)C)c1 | 0.587% | 
29 | O=S(=O)(O)c1cc(Cl)c(Cl)cc1Cl | -0.109% | 
30 | CCCCCCCCOCCCN | 0.214% | 
31 | CC(C)(C)NCC(O)COc1ccc(NC(=O)NC2CCCCC2)cc1 (stereo not given) | 0.18% [at 46 µM] | 
32 | Cc1ccc(S(=O)(=O)NC(=O)NC2CCCC2)cc1 | -0.144% [at 46 µM] | 
33 | C(/C=C/C=C/Nc1ccccc1)=Nc1ccccc1 | -0.504% | 
34 | COc1cc(C)c(Cc2cnc(N)nc2N)cc1OC | 0.701% [at 46 µM] | 
35 | [O-][n+]1ccc(Cl)cc1 | -0.281% [at 95.7 µM] | 
36 | Cc1nc2sccn2c(=O)c1CCN1CCC(=C(c2ccc(F)cc2)c2ccc(F)cc2)CC1 | 0.327% [at 46 µM] | 
37 | CCc1cnc(C(=O)O)c(C(=O)O)c1 | -0.03% [at 95.7 µM] | 
38 | FC1(F)C(F)(F)C(F)(F)C2(F)C(F)(C1(F)F)C(F)(F)C(F)(F)C1(F)C(F)(F)C(F)(F)C(F)(F)C(F)(F)C12F (stereo not given) | -0.0059% | 
39 | CC(C)=CCC[C@H](C)CCO | 0.154% | 
40 | O=C(O)c1cc(C(=O)O)cc([N+](=O)[O-])c1 | 0.307% | 
